Data published in PubChem BioAssay (Tox21).
Where “and” joins values, the source holds several entries; their conditions need not be identical. Equal entries are not always repeated. Results filed as inconclusive are left out. A structure can be active in one record and inactive in another. Calls of active or inactive are those of the source. Unless noted, the call rests on the fitted dose curve; in most records, active means well fitted curve in the direction sought with a large enough effect in the repeat runs; inconclusive means weak or mixed curves; inactive means no such curve, though single readings can be large; an effect the other way counts as inactive or inconclusive.

Key:
[1] = qHTS assay to identify small molecule agonists of the NFkB signaling pathway (AID 1159509; active means well fitted curve in the direction sought with a large enough effect in the signal ratio in the repeat runs, not every such curve was filed as active; the % refers to the signal ratio; further: series mostly up to about 61 µM)
In short: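 Pathway activation was measured in ME-180 cells stably expressing beta-lactamase under NF-kB response element control. Substrate cleavage was read as the 460/530 nm emission shift after 5 hr compound incubation.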

[2] = qHTS assay to identify small molecule agonists of the NFkB signaling pathway - cell viability counter screen (AID 1159515; calls by dose curve; further: series mostly up to about 61 µM; nearly all actives have a fitted effect of over 55% in size)
In short: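 Counter screen run alongside the NFkB-bla agonist assay: ME-180 reporter cells exposed to compounds for 5 hr, then lysed with CellTiter-Glo in the same wells. Luminescence, read after 30 min, reflects viable cells.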

[3] = qHTS assay to identify small molecule agonists of the endoplasmic reticulum stress response signaling pathway (AID 1159516; active means well fitted activation curve with a large enough effect in the signal ratio in the repeat runs, not every such curve was filed as active; the % refers to the signal ratio)
In short: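 For this screen, HeLa cells stably carrying beta-lactamase under the ER stress response element received test compounds, positive controls or DMSO for 5 hr at 37 C; B/G FRET substrate was then added and dual-wavelength emission recorded.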

[4] = qHTS assay to identify small molecule agonists of the endoplasmic reticulum stress response signaling pathway - cell viability counter screen (AID 1159517; calls by dose curve; further: series mostly up to about 61 µM; nearly all actives have a fitted effect of over 50% in size)
In short: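 ESRE-bla HeLa cells (1,500/well) were plated overnight at 37 C and exposed to compounds for 5 hr. After the 2 hr beta-lactamase substrate read, CellTiter-Glo went into the same wells, and luminescence was read after 30 min at room temperature.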

[5] = qHTS assay to identify small molecule antagonists of the retinoid-related orphan receptor gamma (ROR-gamma) signaling pathway - cell viability counter screen (AID 1159520); further: nearly all actives have a fitted effect of over 50% in size
In short: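 Cytotoxicity was read from cellular ATP (CellTiter-Glo luminescence) after 16 hr at 37 C with 1 uM doxycycline induction. The inducer was added 2 hr after compound transfer to Tet-on ROR gamma CHO cells.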

[6] = biological target: Nuclear receptor ROR-gamma (Homo sapiens) (UniProt P51449); assay: qHTS assay to identify small molecule antagonists of the retinoid-related orphan receptor gamma (ROR-gamma) signaling pathway (AID 1159521;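 further: CHO cells with doxycycline inducible ROR-gamma driving an RORE luciferase reporter; top concentration of the series differs between compounds; nearly all actives have a fitted effect of over 50% in size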)
In short: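 Tet-on RORγ CHO cells carrying a ROR response element–luciferase reporter were pretreated with compounds for 2 h, then induced with 1 uM (final) doxycycline hyclate for 16 h at 37 C. Antagonism was read as decreased ONE-Glo luminescence.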

[7] = qHTS assay to identify small molecule agonists of the AP-1 signaling pathway - cell viability counter screen (AID 1159525; calls by dose curve; further: nearly all actives have a fitted effect of over 55% in size)
In short: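 Intracellular ATP by Cell Titer Glo luminescence (30 min, RT) in the same ME-180 AP-1-bla wells after the 5 h compound exposure at 37 °C. Normalised to tetra n-octyl ammonium bromide and DMSO controls.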

[8] = qHTS assay to identify small molecule agonists of the AP-1 signaling pathway (AID 1159526; calls by dose curve; further: potency means the concentration at half of the fitted maximal effect)
[9] = biological target: Retinoic acid receptor RXR-alpha (Homo sapiens) (UniProt P19793); assay: qHTS assay to identify small molecule agonists of the RXR signaling pathway (AID 1159527; calls by dose curve; further: nearly all actives have a fitted effect of over 35% in size)
Chain of Retinoic acid receptor RXR-alpha (Homo sapiens) (P19793 whole entry, looked up): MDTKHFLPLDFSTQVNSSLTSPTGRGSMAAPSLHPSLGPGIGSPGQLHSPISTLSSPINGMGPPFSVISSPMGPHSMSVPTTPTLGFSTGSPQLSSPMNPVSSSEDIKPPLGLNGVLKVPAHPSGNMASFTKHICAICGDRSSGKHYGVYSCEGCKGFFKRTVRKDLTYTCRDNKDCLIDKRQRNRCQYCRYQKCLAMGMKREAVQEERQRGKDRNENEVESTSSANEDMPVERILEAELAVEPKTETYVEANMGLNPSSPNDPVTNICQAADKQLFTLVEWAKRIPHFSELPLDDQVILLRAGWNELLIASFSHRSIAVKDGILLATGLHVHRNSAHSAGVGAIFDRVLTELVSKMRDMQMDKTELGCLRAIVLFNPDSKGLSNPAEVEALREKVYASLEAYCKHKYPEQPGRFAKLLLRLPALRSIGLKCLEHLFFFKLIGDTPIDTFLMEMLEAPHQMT
In short: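 GeneBLAzer RXR-alpha-UAS-bla HEK 293T cells in medium with 2% charcoal-stripped FBS, pre-incubated 5 hr at 37 C, then exposed to compounds 16 hr. Beta-lactamase reporter read by FRET substrate, 2 hr room temperature, 460/530 nm emission.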

[10] = qHTS assay to identify small molecule agonists of the RXR signaling pathway - cell viability counter screen (AID 1159529); further: series mostly up to about 77 µM; nearly all actives have a fitted effect of over 50% in size
In short: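 RXR-alpha-UAS-bla HEK 293T cells in medium with 2% charcoal-stripped FBS were preincubated 5 hr, then exposed to compounds for 16 hr at 37 C. Viability was read as CellTiter-Glo luminescence after 30 min at room temperature.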

[11] = qHTS assay to identify small molecule antagonists of the retinoid acid receptor (RAR) signaling pathway - cell viability counter screen (AID 1159551); further: nearly all actives have a fitted effect of over 35% in size
In short: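 Measured by luminescent ATP detection, viability reflects C3RL4 cells treated 6 h at 37 C with test chemicals in the presence of 1 uM (final) retinol.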

[12] = qHTS assay to identify small molecule antagonists of the retinoic acid receptor (RAR) signaling pathway (AID 1159552; further: nearly all actives have a fitted effect of over 50% in size)
In short: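 RARE-luc C3RL4 cells; cpds + 1 uM (final) retinol, 6 hr, 37 C/5% CO2; luciferase reagent, 30 min RT, luminescence readout. Inhibitors of retinol-driven signal scored.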

[13] = qHTS assay to identify small molecule agonists of the retinoic acid receptor (RAR) signaling pathway (AID 1159553); further: potency means the concentration at half of the fitted maximal effect
In short: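 6 hr compound exposure (DMSO vehicle) of overnight-plated C3RL4 RARE-luc cells at 37 C; luminescence quantified after 30 min RT with luciferase reagent.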

[14] = qHTS assay to identify small molecule antagonists of the estrogen related receptor (ERR) signaling pathway from Tox21 library - cell viability counter screen (AID 1224834); further: nearly all actives have a fitted effect of over 30% in size
In short: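 Seeded ERR cells were rested 6 h at 37 C/5% CO2 before compounds, positive and negative controls or DMSO were added. Incubation continued for 17.5 h, and viability was then quantified by CellTiter-Fluor fluorescence.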

[15] = qHTS assay to identify small molecule antagonists of the estrogen related receptor (ERR) signaling pathway - cell viability counter screen (AID 1224818); further: series mostly up to about 46 µM
In short: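 Compounds dissolved in DMSO were applied to ERR cells seeded at 2,000 per well 6 h earlier. Cell viability followed 17.5 h later via 30-min CellTiter-Fluor fluorescence.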

[16] = qHTS assay to identify small molecule antagonists of the estrogen related receptor signaling pathway with the pleiotropic PPARgamma coactivator (PGC) cell viability counter screen (AID 1224822; further: series mostly up to about 46 µM)
In short: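 Counter screen for cell viability: PGC/ERR cells, 6 h pre-incubation after plating, 17.5 h compound exposure at 37 C, fluorescence from CellTiter-Fluor after 30 min.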

[17] = qHTS assay to identify small molecule antagonists of the estrogen related receptor (ERR) signaling pathway (AID 1224819)
In short: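 Compounds dissolved in DMSO were pin-transferred onto ERR cells that had been plated 6 h earlier, and cells were then incubated 18 h at 37 C; signal was luciferase luminescence via One-Glo.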

[18] = qHTS assay to identify small molecule agonists of the estrogen related receptor (ERR) signaling pathway (AID 1224820)
In short: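 An ERR cell line provided by NTP was seeded at 2,000 cells per well and allowed to settle for 6 h before compounds in DMSO were added. After 18 h at 37 C, luciferase activity was measured by One-Glo luminescence.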

[19] = system: estrogen-related receptor alpha (ERRalpha) with PGC-1alpha coactivator, human; assay: qHTS assay to identify small molecule antagonists of the estrogen related receptor signaling pathway with the pleiotropic PPARgamma coactivator (PGC) (AID 1224821; calls by dose curve)
In short: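 A PGC/ERR cell line supplied by NTP is seeded, allowed 6 h at 37 C, and treated with test compounds in DMSO for 18 h. Signal is then measured as luciferase luminescence using One-Glo.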

[20] = qHTS assay to identify small molecule agonists of the estrogen related receptor signaling pathway with the pleiotropic PPARgamma coactivator (PGC) (AID 1224823)
In short: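 Compounds dissolved in DMSO are added by pin tool to PGC/ERR cells that have settled for 6 h, and incubation continues 18 h at 37 C. Reporter output is measured as One-Glo luminescence.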

Measured: Potency

CCn1cc(C(=O)O)c(=O)c2ccc(C)nc21
not listed: [14] | [15] | [16] | [17] | [18] | [19] | [20]
inactive: all other assays above

COCCOCCOC
not listed: [7] | [15] | [16] | [17] | [18] | [19] | [20]
inactive: all other assays above

OCCCc1ccccc1
not listed: [15] | [16] | [17] | [18] | [19] | [20]
inactive: all other assays above

O=C(OCc1ccccc1)c1ccccc1
active: [13] 2.43 µM and 29.8 µM
not listed: [15] | [16] | [17] | [18] | [19] | [20]
inactive: all other assays above

CCCCCCCCCCCCCCCCCC(=O)OCC(O)CO (centres undefined)
not listed: [7] | [15] | [16] | [17] | [18] | [19] | [20]
inactive: all other assays above

CCCCCCCCOc1ccc(C(=O)c2ccccc2)c(O)c1
not listed: [13] | [15] | [16] | [17] | [18] | [19] | [20]
inactive: all other assays above

Nc1cccc(N)c1
not listed: [15] | [16] | [17] | [18] | [19] | [20]
inactive: all other assays above

CN/C(=C\[N+](=O)[O-])NCCSCc1ccc(CN(C)C)o1
not listed: [17] | [18] | [19] | [20]
inactive: all other assays above

O=C(O)CCCCC1CCSS1 (centres undefined)
27.5 µM (active) and inactive: [8]
not listed: [12] | [13] | [15] | [16] | [17] | [18] | [19] | [20]
inactive: all other assays above

CCCCOC(=O)CCCCCCCCC(=O)OCCCC
not listed: [15] | [16] | [17] | [18] | [19] | [20]
inactive: all other assays above

CC(C)(C)NCC(O)c1ccc(O)c(CO)c1 (centres undefined)
not listed: [7] | [17] | [18] | [19] | [20]
inactive: all other assays above

CCCCCCCCCCCCCC(=O)OC(C)C
not listed: [13] | [15] | [16] | [17] | [18] | [19] | [20]
inactive: all other assays above

C[C@]12C[C@H](O)[C@H]3[C@@H](CCC4=CC(=O)CC[C@@]43C)[C@@H]1CC[C@@H]2C(=O)CO
not listed: [6] | [17] | [18] | [19] | [20]
inactive: all other assays above

Cc1cccc2ccccc12
not listed: [6] | [15] | [16] | [17] | [18] | [19] | [20]
inactive: all other assays above

CCN1CCCC1=O
not listed: [6] | [15] | [16] | [17] | [18] | [19] | [20]
inactive: all other assays above

O=c1c(-c2ccc(O)cc2)coc2cc(O)cc(O)c12
active: [13] 1.9 µM and 1.37 µM and 2.37 µM
not listed: [7] | [9] | [17] | [18] | [19] | [20]
inactive: all other assays above

COC(=O)C1CCC(C(=O)OC)CC1 (centres undefined)
not listed: [6] | [13] | [15] | [16] | [17] | [18] | [19] | [20]
inactive: all other assays above

CC(C)Cc1ccc(C(C)C(=O)O)cc1 (centres undefined)
not listed: [6] | [13]
inactive: all other assays above
